Laboratory results published in PubChem BioAssay (NCATS).
Several values for one entry are separate records, joined by “and”; a condition that tells them apart may be missing. Identical values can stand only once. Inconclusive results are not listed. Activity calls are given as the source filed them. Unless noted, calls follow the shape of the dose curve; as a rule, active = well fitted curve in the direction sought with a large enough effect; inconclusive = small, poorly fitted or top-dose-only effect, or another doubt; inactive = no such curve, though single readings can be large; an effect the other way counts as inactive or inconclusive.

Columns and labels:
[1] = AP1 Signaling Pathway (AID 357; active = well fitted curve in either direction with a large enough effect, not every such curve was filed as active;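 also: ME-180 reporter cells stimulated with EGF at its EC50 level; % is scaled to controls: 0 for no effect and ±100 for the full control effect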); conditions: ME-180 AP-1-bla reporter, EGF-induced, beta-lactamase ratio, 5 h
Summary of the method: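 First, ME-180 AP-1-bla cells were cultured overnight at 37 °C in low-serum Opti-MEM. Next, titrated compounds with EC50 EGF were incubated 5 hours. Finally, CCF4 was added for 2.5 hours and the 460/530 nm ratio recorded.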

[2] = biological target: Cytochrome P450 1A2 (Homo sapiens) (UniProt P05177); experiment: p450-cyp1a2 (AID 410; calls by dose curve; also: potency is read from the fitted curve at half-maximal effect;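 as to activity change, negative = inhibition: -100% = full effect of reference inhibitor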); conditions: recombinant CYP1A2, luciferin-ME demethylation, luminescence; series mostly up to 57 µM
Summary of the method: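 Human CYP1A2 (20nM) demethylated Luciferin-ME at its Km (100uM) in 100mM KPO4. After 10 min compound preincubation, NADPH regeneration ran the reaction 60 min at room temperature. Luciferin was read by luminescence, normalized to 57 uM furafylline.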

[3] = NFAT Signaling Pathway (AID 444; active = well fitted curve in either direction with a large enough effect, not every such curve was filed as active;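 also: carbachol stimulus at about its EC50 of 1 µM final; % is scaled to controls: 0 for no effect and ±100 for the full control effect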); conditions: Jurkat NFAT-bla M1, carbachol, beta-lactamase ratio, 5 h
Summary of the method: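 Read-out: CCF4 FRET ratio (460 nm/530 nm) after 1 h RT dye loading, used for %activity and AC50 from titration series. Cells: Jurkat NFAT-β-lactamase/M1 line, treated with compound plus 1 uM carbachol for 5 h, 37 °C.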

[4] = Stat Signaling Pathway (AID 446; active = well fitted curve in either direction with a large enough effect, not every such curve was filed as active;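 also: ME-180 cervical cancer cells given 40 pM IL-6 alongside compound; SIE-controlled beta-lactamase reporter measured as 460/530 nm FRET emission ratio; % is scaled to controls: 0 for no effect and ±100 for the full control effect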); conditions: ME-180 (cervical carcinoma) SIE beta-lactamase reporter, IL-6 stimulated, 5 h
Summary of the method: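 IL-6/STAT signaling read in ME-180 cells via an SIE beta-lactamase reporter. Stimulus was 40 pM IL-6 (its AC50) for 5 hrs, so both activation and inhibition register.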

[5] = biological target: Mitogen-activated protein kinase 10 (Mus musculus) (UniProt Q61831); experiment: JNK3 AlphaScreen Assay (AID 530; active = well fitted curve in either direction with a large enough effect, not every such curve was filed as active;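 also: kinase came from lysate of stimulated human HepG2 cells; signal reports phosphorylation of biotinylated GST-cJun 1-79 at Ser73 with 10 µM ATP; % is scaled to controls: 0 for no effect and ±100 for the full control effect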); conditions: JNK3 lysate, c-Jun phosphorylation; series mostly up to 57.1 µM
Summary of the method: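 Room-temperature AlphaScreen kinase assay; pre-activated HepG2 lysate as JNK3 source, biotin-GST-cJun(1-79) substrate, 10 uM ATP, compound 15 min preincubation.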

[6] = biological target: 3',5'-cyclic-AMP phosphodiesterase 4B (Homo sapiens) (UniProt Q07343); experiment: qHTS Assay for Inhibitors of PDE-IV (AID 607; active = well fitted activation curve with a large enough effect in the main read-out, with a control signal flat, not every such curve was filed as active; also: % of control where 0% means no effect); conditions: HEK293 ACTOne CNG channel cells, membrane potential fluorescence; series mostly up to 22.9 µM
Sequence of 3',5'-cyclic-AMP phosphodiesterase 4B (Homo sapiens) (Q07343 whole entry, looked up): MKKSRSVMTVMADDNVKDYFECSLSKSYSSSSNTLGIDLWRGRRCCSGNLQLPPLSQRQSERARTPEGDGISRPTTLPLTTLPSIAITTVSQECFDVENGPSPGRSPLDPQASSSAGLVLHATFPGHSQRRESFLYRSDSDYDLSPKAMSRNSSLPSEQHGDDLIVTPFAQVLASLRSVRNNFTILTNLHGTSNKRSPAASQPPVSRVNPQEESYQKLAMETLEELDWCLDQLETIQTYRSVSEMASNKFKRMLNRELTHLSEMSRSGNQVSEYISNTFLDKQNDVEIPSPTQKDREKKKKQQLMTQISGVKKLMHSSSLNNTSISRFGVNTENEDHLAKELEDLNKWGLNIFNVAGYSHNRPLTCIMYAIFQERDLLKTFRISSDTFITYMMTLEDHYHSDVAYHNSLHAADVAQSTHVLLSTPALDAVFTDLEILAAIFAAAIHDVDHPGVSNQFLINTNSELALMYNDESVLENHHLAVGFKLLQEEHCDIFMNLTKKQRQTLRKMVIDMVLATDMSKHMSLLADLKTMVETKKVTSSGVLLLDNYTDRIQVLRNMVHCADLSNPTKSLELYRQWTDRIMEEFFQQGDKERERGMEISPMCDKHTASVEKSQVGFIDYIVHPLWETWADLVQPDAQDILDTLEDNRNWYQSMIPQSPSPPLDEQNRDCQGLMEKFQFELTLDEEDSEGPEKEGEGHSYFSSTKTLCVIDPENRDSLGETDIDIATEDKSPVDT
Summary of the method: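 Live HEK293 cells with a modified cyclic nucleotide-gated (CNG) channel report intracellular cAMP via membrane-potential dye fluorescence (ex 535/em 590 nm). Endogenous PDE-IV was targeted. Compounds were tested at up to 22.9 uM final; RO 20-1724 100 uM served as control.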

[7] = biological target: Guanine nucleotide-binding protein G(i) subunit alpha-1 (Homo sapiens) (UniProt P63096); experiment: qHTS Assay for Inhibitors of RGS12 GoLoco Motif Activity (Green Fluorophore) (AID 879); conditions: Galphai1/FITC-RGS12 GoLoco peptide, fluorescence polarization; series mostly up to 57.1 µM;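 also: 0% = labeled peptide with Gαi1 and full inhibition = labeled peptide alone without protein; negative values mean loss of peptide binding seen as reduced polarization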
Sequence of Guanine nucleotide-binding protein G(i) subunit alpha-1 (Homo sapiens) (P63096 whole entry, looked up): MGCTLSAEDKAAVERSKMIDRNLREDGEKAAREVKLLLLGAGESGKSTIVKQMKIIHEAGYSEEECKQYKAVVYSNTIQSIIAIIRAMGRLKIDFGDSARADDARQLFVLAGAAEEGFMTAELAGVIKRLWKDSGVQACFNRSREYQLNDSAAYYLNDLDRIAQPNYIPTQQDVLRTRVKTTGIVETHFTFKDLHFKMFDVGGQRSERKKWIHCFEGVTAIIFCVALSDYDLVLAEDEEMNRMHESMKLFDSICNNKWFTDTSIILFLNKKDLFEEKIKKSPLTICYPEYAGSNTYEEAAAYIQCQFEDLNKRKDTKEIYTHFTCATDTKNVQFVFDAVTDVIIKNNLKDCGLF
Summary of the method: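 Fluorescence polarization assay: 50 nM Gαi1 with 10 nM FITC-labeled RGS12 GoLoco peptide in 10 mM Tris pH 7.5, 150 mM NaCl, 0.1 mM GDP, 0.05% NP40, 10 min at room temperature with compound.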

[8] = biological target: Pyruvate kinase (Leishmania mexicana) (UniProt Q27686); experiment: qHTS Validation Assay for Inhibitors of Leishmania Mexicana Pyruvate Kinase (AID 945);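 also: 0% = DMSO only neutral control wells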; conditions: purified L. mexicana pyruvate kinase, enzyme activity, E451W mutant enzyme; series mostly up to 57.5 µM
Sequence of Pyruvate kinase (Leishmania mexicana) (Q27686 2-499 E452W): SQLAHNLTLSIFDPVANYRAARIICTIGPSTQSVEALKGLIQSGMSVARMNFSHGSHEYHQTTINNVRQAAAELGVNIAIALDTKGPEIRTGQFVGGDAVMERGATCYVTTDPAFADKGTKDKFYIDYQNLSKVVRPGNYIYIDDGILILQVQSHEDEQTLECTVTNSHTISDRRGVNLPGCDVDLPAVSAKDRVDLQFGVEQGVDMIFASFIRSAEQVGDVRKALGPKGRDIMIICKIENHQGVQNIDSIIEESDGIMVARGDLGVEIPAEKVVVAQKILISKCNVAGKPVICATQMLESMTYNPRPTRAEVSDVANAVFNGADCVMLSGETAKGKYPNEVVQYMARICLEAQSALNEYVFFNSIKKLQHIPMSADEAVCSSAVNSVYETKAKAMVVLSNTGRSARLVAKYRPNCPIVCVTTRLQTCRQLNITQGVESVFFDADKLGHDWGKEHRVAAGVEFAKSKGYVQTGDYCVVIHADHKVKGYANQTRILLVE
Summary of the method: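 The enzyme is a highly purified E451W mutant of LmPYK used at 0.2 nM. It converts 0.5 mM PEP and 0.1 mM ADP over 1 h at room temperature; product ATP is quantified by luciferase luminescence relative to DMSO controls.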

[9] = biological target: Pyruvate kinase PKM (Homo sapiens) (UniProt P14618); experiment: qHTS Assay for Activators of Human Muscle Pyruvate Kinase (AID 954; active = well fitted curve in the direction sought with a large enough effect, not every such curve was filed as active;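 also: 0% = uninhibited enzyme and -100% = no enzyme or full thiadiazolimine inhibition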); conditions: purified human muscle pyruvate kinase, luciferase-coupled luminescence, 1 h; series mostly up to 57.5 µM
Sequence of Pyruvate kinase PKM (Homo sapiens) (P14618 whole entry, looked up): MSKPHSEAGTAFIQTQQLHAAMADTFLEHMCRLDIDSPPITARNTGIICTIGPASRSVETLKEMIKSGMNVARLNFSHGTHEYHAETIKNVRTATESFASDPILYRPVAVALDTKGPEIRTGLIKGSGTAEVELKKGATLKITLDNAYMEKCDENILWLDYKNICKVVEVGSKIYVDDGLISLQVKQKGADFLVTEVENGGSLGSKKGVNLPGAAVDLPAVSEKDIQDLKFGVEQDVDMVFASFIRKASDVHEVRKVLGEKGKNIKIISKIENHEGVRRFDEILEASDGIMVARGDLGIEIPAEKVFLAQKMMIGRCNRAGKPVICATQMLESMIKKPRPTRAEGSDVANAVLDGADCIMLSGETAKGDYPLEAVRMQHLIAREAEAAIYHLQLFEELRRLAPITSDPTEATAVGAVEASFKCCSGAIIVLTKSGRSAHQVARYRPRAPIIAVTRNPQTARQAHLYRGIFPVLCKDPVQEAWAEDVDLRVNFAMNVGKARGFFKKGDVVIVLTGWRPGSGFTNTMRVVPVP
Summary of the method: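 Enzyme was run at intermediate activity so both inhibitors and activators could be detected. ATP formed from ADP and PEP by 0.1 nM human PKM2 during a 1 h room-temperature incubation was quantified by coupled luciferase luminescence.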

[10] = qHTS Assay for Lipid Storage Modulators (AID 1519; calls by dose curve); conditions: Drosophila S3 cells, BODIPY lipid droplet/cell ratio, laser cytometry, cells loaded with oleic acid
Summary of the method: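 Cells seeded at 5,000 per well were treated with compounds over a concentration series and loaded with oleic acid (400 uM, as added). Lipid droplet fluorescence (488 nm excitation, 500-530 nm channel) was read by laser-scanning cytometry and normalized to 20 uM Triacsin C.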

[11] = biological target: ATP-dependent 6-phosphofructokinase (Trypanosoma brucei brucei) (UniProt O15648); experiment: qHTS Assay to Find Inhibitors of T. brucei phosphofructokinase: hit validation (AID 492961); conditions: T. brucei PFK, ADP-Glo luminescence; series mostly up to 24.3 µM
Sequence of ATP-dependent 6-phosphofructokinase (Trypanosoma brucei brucei) (O15648 whole entry, looked up): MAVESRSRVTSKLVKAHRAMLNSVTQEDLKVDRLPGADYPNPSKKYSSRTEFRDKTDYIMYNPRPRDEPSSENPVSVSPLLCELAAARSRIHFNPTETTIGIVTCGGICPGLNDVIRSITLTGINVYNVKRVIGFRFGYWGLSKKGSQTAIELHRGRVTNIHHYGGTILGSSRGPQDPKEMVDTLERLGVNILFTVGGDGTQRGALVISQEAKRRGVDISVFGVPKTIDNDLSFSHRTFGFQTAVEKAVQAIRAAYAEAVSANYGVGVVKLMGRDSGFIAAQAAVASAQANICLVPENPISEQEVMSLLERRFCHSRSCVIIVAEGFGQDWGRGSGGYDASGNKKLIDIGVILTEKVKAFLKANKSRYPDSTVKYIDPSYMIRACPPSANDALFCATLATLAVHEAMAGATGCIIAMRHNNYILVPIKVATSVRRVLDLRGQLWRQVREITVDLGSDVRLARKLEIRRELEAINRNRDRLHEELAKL
Summary of the method: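 Measures ADP output of PFK (1.25 nM) at 0.1 mM ATP, 0.5 mM F6P, pH 8.0 TEA buffer with 5 mM MgCl2. No-enzyme wells define full inhibition; uninhibited enzyme wells define zero.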

[12] = biological target: Ubiquitin carboxyl-terminal hydrolase 1 (Homo sapiens) (UniProt O94782); experiment: Inhibitors of USP1/UAF1: Pilot qHTS (AID 504865); conditions: purified USP1/UAF1, Ub-rhodamine cleavage fluorescence; series mostly up to 54.9 µM;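 also: rhodamine fluorescence freed from ubiquitin-rhodamine substrate followed over time; top concentration of the series differs between compounds; % is scaled to controls: 0 for no effect and ±100 for the full control effect; nearly all actives have a fitted effect of over 35% in size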
Sequence of Ubiquitin carboxyl-terminal hydrolase 1 (Homo sapiens) (O94782 whole entry, looked up): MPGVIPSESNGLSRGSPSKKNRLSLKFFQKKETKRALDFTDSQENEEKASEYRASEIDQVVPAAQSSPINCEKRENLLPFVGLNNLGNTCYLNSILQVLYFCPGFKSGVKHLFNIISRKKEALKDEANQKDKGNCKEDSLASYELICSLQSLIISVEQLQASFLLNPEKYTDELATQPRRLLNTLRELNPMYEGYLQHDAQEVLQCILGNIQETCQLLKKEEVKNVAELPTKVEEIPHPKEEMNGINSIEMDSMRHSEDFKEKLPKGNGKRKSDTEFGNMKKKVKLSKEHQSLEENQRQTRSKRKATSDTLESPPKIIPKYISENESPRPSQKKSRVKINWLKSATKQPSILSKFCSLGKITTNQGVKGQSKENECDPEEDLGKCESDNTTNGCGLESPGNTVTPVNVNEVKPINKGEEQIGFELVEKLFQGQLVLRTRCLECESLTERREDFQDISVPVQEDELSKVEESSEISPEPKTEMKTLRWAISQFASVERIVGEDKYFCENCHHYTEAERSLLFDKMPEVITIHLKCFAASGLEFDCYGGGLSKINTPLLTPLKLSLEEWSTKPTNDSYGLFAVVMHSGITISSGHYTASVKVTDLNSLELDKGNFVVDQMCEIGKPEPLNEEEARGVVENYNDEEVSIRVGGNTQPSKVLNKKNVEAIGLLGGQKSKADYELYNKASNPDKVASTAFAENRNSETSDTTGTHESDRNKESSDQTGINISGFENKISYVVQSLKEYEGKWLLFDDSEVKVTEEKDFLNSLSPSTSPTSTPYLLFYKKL
Summary of the method: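 USP1/UAF1 complex at 1 nM preincubated 15 min at room temperature with compound, then Ub-Rho substrate added at 150 nM final. Fluorescence (480/540 nm) read kinetically in 50 mM HEPES pH 7.8, 0.5 mM EDTA, 1 mM TCEP, 0.1 mg/ml BSA, 0.01% Tween-20.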

[13] = biological target: Luciferin 4-monooxygenase (Photinus pyralis) (UniProt P08659); experiment: Biochemical firefly luciferase enzyme assay for NPC (AID 624030);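 also: purified P. pyralis luciferase at 10 nM with luciferin and ATP substrate; 0% = DMSO and -100% = full luciferase inhibition by PTC124 control; nearly all actives have a fitted effect of over 70% in size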; conditions: purified P. pyralis luciferase, luminescence, 5 min; series mostly up to 58.6 µM
Sequence of Luciferin 4-monooxygenase (Photinus pyralis) (P08659 whole entry, looked up): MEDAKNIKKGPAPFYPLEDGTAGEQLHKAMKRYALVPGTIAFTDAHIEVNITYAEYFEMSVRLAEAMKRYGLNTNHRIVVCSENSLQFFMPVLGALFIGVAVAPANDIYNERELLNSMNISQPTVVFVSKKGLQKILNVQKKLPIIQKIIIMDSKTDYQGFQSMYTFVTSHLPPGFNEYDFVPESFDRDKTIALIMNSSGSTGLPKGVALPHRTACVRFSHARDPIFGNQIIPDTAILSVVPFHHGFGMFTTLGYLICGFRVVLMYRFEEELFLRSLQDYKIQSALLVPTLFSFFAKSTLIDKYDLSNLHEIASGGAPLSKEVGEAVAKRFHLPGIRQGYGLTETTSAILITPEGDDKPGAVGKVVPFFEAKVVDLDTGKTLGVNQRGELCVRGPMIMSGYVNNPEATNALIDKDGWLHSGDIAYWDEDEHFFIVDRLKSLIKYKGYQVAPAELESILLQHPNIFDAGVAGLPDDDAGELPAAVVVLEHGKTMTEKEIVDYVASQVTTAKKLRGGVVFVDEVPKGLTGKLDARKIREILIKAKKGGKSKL
Summary of the method: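 Direct inhibition of firefly luciferase enzyme (10 nM final, 50 mM Tris Acetate) assessed by luminescence within 5 minutes. Percent activity scaled between DMSO and PTC124 positive control, with concentration-effect curves classified by fit quality and response.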

[14] = qHTS profiling for inhibitors of Plasmodium falciparum proliferation (AID 504749); also: potency is read from the fitted curve at half-maximal effect;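 as to activity, negative = inhibition: 0% = DMSO vehicle and full inhibition = artemisinin control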; as to all read-outs here: nearly all actives have a fitted effect of over 60% in size; conditions: P. falciparum in erythrocytes, SYBR Green DNA, 72 h; for activity, negative = inhibition: at 28.7 µM (top of the series)
Summary of the method: (§1)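 Three-day growth assay of blood-stage parasites in erythrocytes (0.3% parasitemia, 2.5% hematocrit) at 37 C, 5% CO2, quantified by SYBR Green DNA staining after overnight detergent lysis.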

AS120 = experiment: as above; conditions: P. falciparum in erythrocytes, SYBR Green DNA, 72 h; series mostly up to 28.7 µM
Summary of the method: as §1

CP238 = experiment: as above; conditions: P. falciparum in erythrocytes, SYBR Green DNA, 72 h; series mostly up to 12.8 µM
Summary of the method: as §1

CP265 = experiment: as above; conditions: P. falciparum in erythrocytes, SYBR Green DNA, 72 h; series mostly up to 12.8 µM
Summary of the method: as §1

FAB9 = experiment: as above; conditions: P. falciparum in erythrocytes, SYBR Green DNA, 72 h; series mostly up to 12.8 µM
Summary of the method: as §1

[15] = biological target: Glucocorticoid receptor (Homo sapiens) (UniProt P04150); experiment: GR-GFP Redistribution (AID 450;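 active = compounds whose dose series gives a full or clear partial fitted curve of increased nuclear translocation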; also: potency is read from the fitted curve at half-maximal effect); conditions: U2OS GR-GFP nuclear translocation, laser cytometry, 2 h
Sequence of Glucocorticoid receptor (Homo sapiens) (P04150 whole entry, looked up, the tested form may be a part): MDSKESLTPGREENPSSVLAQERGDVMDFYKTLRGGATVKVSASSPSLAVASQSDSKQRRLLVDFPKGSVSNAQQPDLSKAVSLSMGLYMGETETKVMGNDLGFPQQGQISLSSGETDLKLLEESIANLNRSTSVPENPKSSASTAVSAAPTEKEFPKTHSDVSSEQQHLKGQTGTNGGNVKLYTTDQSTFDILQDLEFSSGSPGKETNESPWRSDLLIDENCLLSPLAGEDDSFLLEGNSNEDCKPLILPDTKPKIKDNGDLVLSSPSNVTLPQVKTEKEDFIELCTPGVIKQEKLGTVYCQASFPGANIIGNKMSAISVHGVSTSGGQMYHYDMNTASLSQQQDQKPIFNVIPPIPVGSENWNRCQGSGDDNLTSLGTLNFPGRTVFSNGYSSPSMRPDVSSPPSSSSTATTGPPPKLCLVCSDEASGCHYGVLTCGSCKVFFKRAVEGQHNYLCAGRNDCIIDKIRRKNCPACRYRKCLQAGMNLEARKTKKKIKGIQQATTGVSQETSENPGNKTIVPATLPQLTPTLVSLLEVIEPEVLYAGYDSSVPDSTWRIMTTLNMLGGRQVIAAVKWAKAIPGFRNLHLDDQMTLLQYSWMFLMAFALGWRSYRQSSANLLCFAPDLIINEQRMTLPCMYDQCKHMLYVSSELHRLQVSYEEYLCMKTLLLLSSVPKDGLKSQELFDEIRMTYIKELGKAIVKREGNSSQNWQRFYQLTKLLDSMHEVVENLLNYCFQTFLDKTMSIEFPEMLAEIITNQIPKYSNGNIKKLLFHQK

[16] = biological target: Glucocorticoid receptor (Homo sapiens) (UniProt P04150); experiment: GR-EFC Redistribution (AID 451; calls by dose curve; also: potency is read from the fitted curve at half-maximal effect); conditions: CHO-K1 GR-EFC translocation, beta-gal luminescence, 2 h
Summary of the method: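 Translocation of GR-ED fusion to nuclear EA restores b-gal, read by luminescence after 1 h room-temperature detection. Engineered CHO-K1 biosensor cells, 1,000/well, exposed 2 h at 37 C to titrations up to 46 uM final.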

[17] = measured here: cell count channel max response
[18] = measured here: lipid channel max response
[19] = at 7.69 µM (top of the series) unless noted

NC(=O)c1cc[n+](CC2=C(C(=O)O)N3C(=O)[C@@H](NC(=O)[C@H](c4ccccc4)S(=O)(=O)[O-])[C@@H]3SC2)cc1
inactive: activity change, negative = inhibition ([1]; at 17.2 µM (top of the series)) 2.93% | activity change, negative = inhibition ([1]; at 38 µM (top of the series)) -7.21% | Potency [2] | activity change, negative = inhibition ([3]; at 17.2 µM (top of the series)) 5.18% | activity change, negative = inhibition ([3]; at 38 µM (top of the series)) 3.09% | activity, negative = inhibition ([4]; at 17.2 µM (top of the series)) 0.394% | activity, negative = inhibition ([4]; at 38 µM (top of the series)) 0.148% | Potency [5] | Potency [6] | Potency [7] | outcome [8] | outcome [9] | activity change, negative = inhibition ([10]; at 25.7 µM (top of the series)) -1.52% | outcome [11] | Potency [12] | outcome [13]
-10.2%: max response [10, 17]
-11.3%: max response [10, 18]
active: Potency ([14]; parasite line A) 3.55 µM | Potency ([14]; parasite line B) 3.55 µM | Potency (AS120) 3.16 µM | Potency (CP238) 3.55 µM | Potency (CP265) 1.41 µM | Potency (FAB9) 3.16 µM

CC(C)(C)NC[C@H](O)c1cc(O)cc(O)c1
8%: max response [10, 17]
4.68%: max response [10, 18]
inactive: activity change, negative = inhibition ([1]; at 17.2 µM (top of the series)) -14.7% | activity change, negative = inhibition ([1]; at 38 µM (top of the series)) -8.4% | Potency [2] | activity change, negative = inhibition ([3]; at 17.2 µM (top of the series)) -10.3% | activity change, negative = inhibition ([3]; at 38 µM (top of the series)) 0.832% | activity, negative = inhibition ([4]; at 17.2 µM (top of the series)) -0.828% | activity, negative = inhibition ([4]; at 38 µM (top of the series)) 3.91% | Potency [5] | Potency [6] | Potency [7] | outcome [8] | outcome [9] | activity change, negative = inhibition ([10]; at 25.7 µM (top of the series)) -2.66% | outcome [11] | outcome [13] | activity, negative = inhibition ([14]; parasite line A) -9.2% | activity, negative = inhibition ([14]; parasite line B) -17.1% | Potency (AS120) | Potency (CP238) | Potency (CP265) | Potency (FAB9)

CN(C)Cc1ccccc1-c1ccc2ncnc(NCc3cccs3)c2c1
6.51%: max response [10, 18]
inactive: activity change, negative = inhibition [3, 19] -20.1% | activity, negative = inhibition [4, 19] -19.4% | Potency [15] > 46 µM | Potency [16] > 46 µM | Potency [5] | activity change, negative = inhibition ([10]; at 57.5 µM (top of the series)) 7.62% | Potency [12]
-0.921%: max response [10, 17]

CC(C)CN1CC[C@@]2(CCCN(C(=O)c3cc(C(F)(F)F)cc(C(F)(F)F)c3)C2)C1
13.4%: max response [10, 17]
inactive: activity, negative = inhibition [4, 19] 11.2% | Potency [16] > 46 µM | Potency [5] | Potency [6] | activity change, negative = inhibition ([10]; at 57.5 µM (top of the series)) 1.55%
active: Potency [2] 25.1 µM
17.5%: max response [10, 18]

CCCN(CCC)C(=O)[C@@H](CCC(=O)O)NC(=O)c1ccccc1
5.84%: max response [10, 17]
inactive: activity change, negative = inhibition ([1]; at 17.2 µM (top of the series)) 0.378% | activity change, negative = inhibition ([1]; at 38 µM (top of the series)) -3.39% | Potency [2] | activity change, negative = inhibition ([3]; at 17.2 µM (top of the series)) -4.73% | activity change, negative = inhibition ([3]; at 38 µM (top of the series)) -3.22% | activity, negative = inhibition ([4]; at 17.2 µM (top of the series)) -4.56% | activity, negative = inhibition ([4]; at 38 µM (top of the series)) -1.87% | Potency [15] > 46 µM and > 20.6 µM | Potency [16] > 46 µM and > 20.6 µM | Potency [5] | Potency [6] | Potency [7] | outcome [8] | outcome [9] | activity change, negative = inhibition ([10]; at 25.7 µM (top of the series)) 0.554% | outcome [11] | Potency [12] | outcome [13] | activity, negative = inhibition ([14]; parasite line A) 5.79% | activity, negative = inhibition ([14]; parasite line B) 7.29% | Potency (AS120) | Potency (CP238) | Potency (CP265) | Potency (FAB9)
4.96%: max response [10, 18]
